Measurements from PubChem BioAssay AID1347075 (National Center for Advancing Translational Sciences (NCATS), 2019).
In all, about 400,000 compounds went through this assay and about 5,500 (1.4%) were called active. Roughly 9% stayed inconclusive and do not appear here. Shown is part of a subset that was picked to be rich in actives. Unmarked numbers belong to inactive results. Calls follow the shape of the dose curve; as a rule, active = well fitted cell-killing curve with a large enough effect; inconclusive = small, poorly fitted or top-dose-only effect, or effect the other way; inactive = flat fitted curve, though single readings scatter.

Experiment: qHTS assay for MDR1-selective chemotherapeutics: Primary screen using the parental adenocarcinoma cell KB-3-1; also: nearly all actives have a fitted effect of over 60% in size
Conditions: KB-3-1 viability, CellTiter-Glo ATP luminescence, 72 h; series mostly up to 46.1 µM; activity change, negative = cytotoxic: at the top concentration
Outline: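 KB-3-1 parental drug-naive adenocarcinoma cells in DMEM/10% FBS, incubated 72 h at 37 C with pin-transferred compounds across a concentration series. Viability by CellTiter-Glo luminescence; concentration-response curves fitted after normalization.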
% is scaled to controls: 0 for no effect and ±100 for the full control effect; potency is read from the fitted curve at half-maximal effect.

SMILES | activity change, negative = cytotoxic [%] | Potency
CC1=NNC(=O)C1CCC(=O)N/N=C\c1ccc(Cl)c(Cl)c1 (stereo unspecified) | 23.2 | –
COc1ccc(NC(=O)COC(=O)C2COc3ccccc3O2)cc1 (stereo unspecified) | 2.9 | –
COc1cc(-c2c(-c3ccc4c(c3)OCO4)noc2C)ccc1F | – | 3.26 µM (active)
Cc1cc(C)cc(NC(=O)Cn2c(=O)c3ccccc3n3nncc23)c1 | 20.8 | –
COc1cc(NC(=O)c2cc(C3CC3)nc3c2c(C)nn3-c2ccccc2)cc(OC)c1 | 2.42 | –
Clc1ccc(C[n+]2cc(-c3ccccc3)n3c2CCC3)cc1 | – | 7.31 µM (active)
N#Cc1ccc[n+](CC(=O)c2ccc(F)cc2)c1 | 11 | –
O=C(Nc1ccc(-c2nc3ccccc3[nH]2)cc1)c1ccncc1 | -9.06 | –
Cc1ccc(C)c(S(=O)(=O)c2nnn3c2nc(N2CCOCC2)c2sccc23)c1 | -0.269 | –
Cc1ccc(OCC(=O)Nc2ccc3oc(=O)ccc3c2)cc1C | 5.71 | –
COC(=O)c1ccccc1S(=O)(=O)Nc1ccc(OC)cc1 | 0 | –
O=[N+]([O-])c1ccc(S(=O)(=O)N2CCN(c3nc(-c4ccccc4)nc4ccccc34)CC2)cc1 | 29.8 | –
Cc1cccc(NC(=S)NCc2ccc3[nH]c4c(c3c2)CCCC4)c1 | – | 16.4 µM (active)
COc1ccc(C2CC(=O)Nc3c2c(=O)nc2c(C)cccn32)cc1OC (stereo unspecified) | -2.5 | –
O=C(c1cccc(Cl)c1)N1CCN(CCc2ccncc2)CC1 | -4.29 | –
O=C(NCc1cccnc1)C(=O)NCC(c1cccnc1)N1CCN(c2ccccc2)CC1 (stereo unspecified) | 2.59 | –
CCCCn1cc(S(=O)(=O)c2ccc(OCC)cc2)c(=O)c2cc(OC)c(OC)cc21 | 3.26 | –
Cc1ccc(S(=O)(=O)N(C)C2(C)CCS(=O)(=O)C2)cc1 (stereo unspecified) | 4.15 | –
Cc1oc2ncn(CC(C)C)c(=O)c2c1C(=O)N1CCN(c2ccccc2F)CC1 | -0.942 | –
CCOC(=O)c1cc2occc2n1CC(=O)NC1CCC(C)CC1 (stereo unspecified) | 1.34 | –
Cc1ccn2c(-c3csc(Nc4ccc(C(=O)O)cc4)n3)c(C)nc2c1 | -6.25 | –
CC(=O)c1ccc(NS(=O)(=O)c2ccc(-c3cc(C)no3)s2)cc1 | 5.1 | –
CCOc1ccccc1NC(=O)c1ccc2c(c1)CCN2S(=O)(=O)c1ccc(C)cc1 | 0 | –
O=C(NCc1ccc2c(c1)CCN2C(=O)c1ccccc1)c1ccccc1 | 4.06 | –
CCOc1cc(C2C(C(=O)OC)=C(C)NC3=C2C(=O)c2ccccc23)ccc1O (stereo unspecified) | 13.2 | –
COc1ccc2sc(-c3ccc(S(C)(=O)=O)cc3)c(C#Cc3cncn3C)c2c1 | -2.75 | –

SMILES | activity change, negative = cytotoxic [%] | Potency
Cc1ccc(NC(=O)Cn2nnc(C(=O)NCc3ccco3)c2N)c(C)c1 | -2.38 | –
CCOCCC(=O)Nc1ccc2c(c1)c(=O)n(C)n2-c1ccc2ccccc2c1 | – | 3.66 µM (active)
CCOc1ccc(OCC)c(NC(=O)c2cc(C)nc3c2c(C)nn3-c2cccc(Cl)c2C)c1 | -0.861 | –
COc1ccc(NC(=O)Cn2c(=O)n(Cc3ccc(C(=O)NCc4ccccc4Cl)cc3)c(=O)c3ccccc32)cc1 | 4.15 | –
[O-][n+]1ccc(OCc2ccccc2)cc1 | 3.6 | –
COc1ccccc1NC(=O)c1sc2nc(C)c(C(=O)Nc3ccc(Cl)cc3)c(-c3ccc(Br)cc3)c2c1N | 9.2 | –
COc1cc(C(=O)Nc2ccc(-n3c(C)nc4ccccc4c3=O)cc2)cc(OC)c1OC | 3.15 | –
CCOC(=O)c1nnn(CC(=O)NC(=O)Nc2ccccc2F)c1C(=O)OCC | 18.1 | –
Cc1nn(Cc2ccc(Cl)cc2)c(Cl)c1/C=N/NC(=O)CNc1ccccc1F | -11.9 | –
CCOC(=O)c1ccc(NC(=O)CCS(=O)(=O)c2ccc3c(c2)oc(=O)n3C)cc1 | 22.5 | –
COc1ccc(CNC(=O)COCc2cc(-c3cccs3)on2)cc1OC | -12.5 | –
COc1cccc(-c2cc(NC(C)=O)c3ncc(-c4cccc(C(C)=O)c4)n3c2)c1 | 0 | –
CC1CCN(c2nc3ccc(C(=O)N4CCN(c5ccccc5)CC4)cc3s2)CC1 | 0 | –
CCOc1ccc(CCNC(=O)c2ccc3c(c2)sc2nc(-c4ccc(F)cc4)cn23)cc1OCC | -10.9 | –
COc1ccc(CCNc2ncnc3c2cnn3-c2ccc(C)cc2)cc1 | 6.58 | –
CCOc1ccc(CCNC(=O)c2cc3c(=O)n(C)c4ccccc4c3n2C)cc1 | 2.46 | –
CSc1nn(Cc2cccc(C)c2)c(N)c1S(=O)(=O)c1ccccc1 | -14.3 | –
CCOC(=O)CN1C(C(=O)c2ccccc2)=C(OC(=O)C(C)(C)C)c2ccccc2S1(=O)=O | 5.45 | –
CC(C)c1cc(C(=O)O)n[nH]1 | 19.1 | –
N#Cc1ccc(-c2cccs2)nc1SCc1ccc(Br)cc1 | 2.25 | –
C/C(CC(=O)NCc1ccc(Cl)cc1)=N\NC(=O)COc1ccc(C)cc1Br | – | 5.17 µM (active)
COc1ccc(Cn2c(=O)oc3ccccc32)cc1 | -5.14 | –
COc1ccccc1CNC(=O)CCn1c(=O)sc2ccccc21 | 2.78 | –
O=C(Cn1c(=O)n(Cc2ccco2)c(=O)c2ccccc21)NCC1CCCO1 (stereo unspecified) | 7.23 | –
CC(Nc1ccc(-c2nc(-c3ccco3)no2)cc1[N+](=O)[O-])c1ccccc1 (stereo unspecified) | -23.5 | –
CCc1nc(C)ccc1OCC(=O)N(CC)CC | -4.05 | –

SMILES | activity change, negative = cytotoxic [%] | Potency
Cc1ccc(CN2CCCn3nc(C(=O)NCc4ccccc4Cl)cc3C2=O)cc1 | -19.7 | –
O=C(/C=C/c1ccc(Cl)cc1)N1CCN(c2ccccc2[N+](=O)[O-])CC1 | 6.08 | –
CCCc1cc(-c2nc(-c3ccc(C)cc3)cs2)ccn1 | – | 11.6 µM (active)
CC(=O)Nc1cccc(-c2cc(NC(C)=O)c3ncc(-c4ccccc4)n3c2)c1 | -3.06 | –
COc1ccc(-c2nc3ccccc3o2)cc1NC(=O)c1cc([N+](=O)[O-])ccc1N1CCOCC1 | 4.59 | –
ClC/C=C/C[n+]1ccccc1Cl | 0 | –
O=C(c1ccc(Oc2ccc(Cl)cc2)c([N+](=O)[O-])c1)N1CCCC1 | -4.08 | –
Cc1ccc(S(=O)(=O)c2c(Nc3cccc(Cl)c3)sc(C(=O)c3ccc4c(c3)OCO4)c2N)cc1 | – | 14.6 µM (active)
CCOc1ccccc1NC(=O)CN1CCCN(Cc2cccc(Cl)c2)S1(=O)=O | 4.79 | –
CCOC(=O)c1ccc(N2C(=O)c3[nH]nc(-c4ccccc4)c3C2c2ccc(C(C)C)cc2)cc1 (stereo unspecified) | – | 18.4 µM (active)
CCc1ccc(S(=O)(=O)n2ccnc2)cc1 | 16.3 | –
COc1ccc(S(=O)(=O)NCC(c2ccc(N(C)C)cc2)N2CCc3ccccc32)cc1OC (stereo unspecified) | -19.8 | –
COc1ccccc1N1CCN(C(=O)c2cc(=O)c3cc(C)ccc3o2)CC1 | – | 13 µM (active)
COc1cc(/C=N/O)cc(Br)c1OCc1cccc(Cl)c1 | – | 14.6 µM (active)
Cc1ccc(C(=O)CSc2nc(-c3ccccc3)nc3c2CCCC3)c(C)c1 | -1.42 | –
N#Cc1nc(/C=C/c2ccc(F)cc2)oc1NCc1ccc(F)cc1 | 2.53 | –
Fc1ccccc1Cc1ccc(Cl)nn1 | 4.26 | –
O=C(NCc1ccc(F)cc1)c1ccc2nc(N3CCCCC3)sc2c1 | 16.9 | –
Cc1ccc2c(c1)C1CN(C)CCC1N2S(=O)(=O)c1ccc(Oc2ccc([N+](=O)[O-])cc2)cc1 (stereo unspecified) | – | 18.4 µM (active)
CC(=O)N1CCc2cc(S(=O)(=O)NC(Cc3ccccc3)C(=O)NCc3ccc(C)cc3)ccc21 (stereo unspecified) | 0.414 | –
CC(C)c1ccc(NC(=O)c2cc(S(=O)(=O)N3CCc4ccccc4C3)ccc2F)cc1 | 8.41 | –
N#CC1=C(SCc2ccccc2)NC(=O)C(C#N)C12CCCC2 (stereo unspecified) | – | 11.6 µM (active)
S=C(NCCCc1cnc[nH]1)NCCCN(Cc1ccc(Cl)c(Cl)c1)c1ccc(Br)cn1 | – | 13 µM (active)
O=C(CCn1c(=O)c2ccccc2n(Cc2ccc(Cl)cc2)c1=O)NCc1ccc2c(c1)OCO2 | 0.984 | –
COc1ccc(C(=O)/C=C/Nc2ccccn2)cc1 | -7.94 | –
COc1ccccc1CNC(=O)CCn1c(=O)c2ccccc2n(CC(=O)Nc2ccc(Br)cc2F)c1=O | -26.4 | –

SMILES | activity change, negative = cytotoxic [%] | Potency
Cn1nc(-c2ccccc2)c(CO)c1Sc1ccccc1 | 3.21 | –
CN(C)c1cccc2ccccc12 | 21.8 | –
CCCC(=O)Nc1nc2ccc(NC(=O)c3c(F)c(F)c(OC)c(F)c3F)cc2s1 | – | 2.59 µM (active)
Cc1ccc(Oc2c(C(F)(F)F)oc3c(CN4CCCCC4)c(O)ccc3c2=O)cc1 | 5 | –
CCC(=O)Nc1c(C(=O)N2CCN(c3ccc(F)cc3)CC2)oc2ccccc12 | -8.2 | –
O=C(Nc1cccc(Cl)c1)c1csnn1 | 1.29 | –
Cc1nc2sc(C(=O)c3ccccc3)c(N)c2c2c1CCCC2 | – | 23.1 µM (active)
O=C(COC(=O)c1ccccc1OCCOc1ccccc1)Nc1cccc(Br)c1 | 0 | –
Cc1cc(Cl)ccc1NC(=O)Cc1ccc(NC(=O)N2CCCCc3ccccc32)cc1 | 6.97 | –
COc1ccccc1NC(=O)c1cc(Cl)nnc1Cl | – | 23.1 µM (active)
Cc1cc(=O)oc2cc(OCC3CC(c4ccccc4Cl)=NO3)ccc12 (stereo unspecified) | – | 1.3 µM (active)
CC(C)Oc1cccc(-c2cnc(N3CCC(C(N)=O)CC3)s2)c1 | 16.4 | –
CS(=O)(=O)Nc1ccc(C(=O)N2CCCC2)cc1 | -5.39 | –
COCCNC(=O)CSc1nc(-c2ccccc2)[nH]c1-c1ccc(C)cc1 | 0 | –
COc1ccc(CNc2nnnn2C)cc1 | 5.95 | –
O=C(NC1=CC(=O)c2ccccc2C1=O)c1ccccc1 | – | 16.4 µM (active)
COc1ccc(C)c(Cn2c(-c3nonc3N)nc3ccccc32)c1 | – | 2.31 µM (active)
COc1cc2c(cc1OC)CN(C(=O)c1cc(S(=O)(=O)N3CCCCC3)ccc1Cl)CC2 | 0 | –
Cc1ccc(OCC(=O)OCc2cc(=O)n3nc(C4CC4)sc3n2)cc1 | 0.043 | –
COc1cc2nc(SCc3ccc(F)cc3)n3nc(CCn4c(C)nc5ccccc54)nc3c2cc1OC | 13.2 | –
CCc1ccc(NC(=O)CN2CCSc3ccc(S(=O)(=O)N4CCCC4)cc32)cc1 | – | 16.4 µM (active)
CCn1cc2nc(SCc3cccc(F)c3)n(CCc3ccccc3)c(=O)c2n1 | -0.543 | –
CCc1ccc2oc(-c3ccc(C)c(NC(=O)/C=C/c4ccco4)c3)nc2c1 | 4.52 | –
